Results: PubChem BioAssay AID720553 (National Center for Advancing Translational Sciences (NCATS), 2013)
Hit rate of the full screen: of about 340,000 compounds, about 3,300 (0.97%) were called active. This excerpt belongs to a sample that is enriched for actives. A number with no mark means an inactive call.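 Rule for the calls: active = maximum activity change below -70%; inconclusive = maximum activity change from -70% to -50%; inactive = maximum activity change above -50%.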
% is set by controls: 0 for no effect and ±100 for the full control effect.

Each compound was assayed on Potassium voltage-gated channel subfamily H member 2, brain isoform KCNH2 3.1 (human) (assay: qHTS for Inhibitors of KCHN2 3.1: Mutant qHTS). Conditions: U2OS KCNH2 3.1, thallium flux FluxOr; hits give low values.
In short: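 We transduce U2OS cells with the mutant 3.1 virus, culture them overnight, load FluxOr with Red40 quencher for 45 min, then add stimulation buffer and read kinetically for 2 min to derive a normalized rate constant.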
Compound Cc1noc(C)c1NC(=O)N(C)C[C@@H]1Oc2cc(Br)ccc2S(=O)(=O)N([C@@H](C)CO)C[C@H]1C has an activity change of -17.2%. Compound COC(=O)c1cccc(NC(=O)CN2CCC(NC(=O)c3cc(OC)c(OC)c(OC)c3)CC2)c1 has an activity change of -11.4%. In the case of COc1cc(NC(=O)c2cncc(-c3ccc(C#N)cc3)c2)cc(C(=O)Nc2cccc(C(F)(F)F)c2)c1, the activity change is reported as -82.3% (active). In the case of CC1=C(C(=O)N2CCOCC2)CC(CC(=O)NCc2cccc3ccccc23)C(=O)N1CCC1=CCCCC1 (stereo not given), the activity change is reported as 1.47%. CCOC(=O)Cn1c(-c2cccnc2Cl)nc2ccccc21 was tested, and the activity change was -86.5% (active). CC(NC(=O)c1cc(-c2ccccc2)on1)c1ccccc1 (stereo not given) was tested, and the activity change was -114% (active). O=C(NCCN1CCOCC1)c1ccc2c(c1)N(Cc1cccc(Cl)c1)C(=O)c1ccccc1S2(=O)=O gave an activity change of 17.1%. Compound O=C1c2ccccc2C(=O)N1CCCc1nc(-c2ccccc2)no1 has an activity change of 6.34%. For Cc1noc(C)c1S(=O)(=O)N(C)C[C@H]1OCCCC[C@@H](C)Oc2ccc(NC(=O)CCCN(C)C)cc2C(=O)N([C@H](C)CO)C[C@@H]1C, the activity change was 18.2%. CCCCN(C(C)=O)c1ccc2c(c1)C1CC2CCN1Cc1ccccc1 (stereo not given) gave an activity change of 0.966%. COc1ccc(S(=O)(=O)N(C)C[C@H]2OCc3cnnn3CCCC(=O)N([C@H](C)CO)C[C@H]2C)cc1 showed an activity change of 11.2%. For CC1=C(C(=O)OC2CCCCC2)C(c2ccccc2F)NC(=O)N1 (stereo not given), the activity change was 8.03%. For COc1ccc(C(=O)NC2CC2)cc1OC1CCN(Cc2ccc(SC)cc2)CC1, the activity change was -111% (active). C[C@@H]1CN([C@H](C)CO)C(=O)CCCn2nncc2CO[C@@H]1CN(C)C(=O)OCc1ccccc1 was tested, and the activity change was 1.9%. With Cc1ccc(Cc2c(-c3ccc(C)cc3)nc3c4ccccc4ccn23)cc1 the activity change was -46.3%. O=C(NCCCN1CCN(c2ccc(F)cc2)CC1)Nc1ccc([N+](=O)[O-])cc1 was tested, and the activity change was -86.7% (active). CC1C(=O)N(Cc2cn(CC3CCCCC3)nn2)CCS(=O)(=O)N1Cc1ccc(-c2cccc(N(C)C)c2)cc1 (stereo not given) was tested, and the activity change was -6.27%. Work on CSc1ncnc2c1ncn2CCCNCC1CCCCC1 yielded an activity change of -15.7%. In the case of C[C@H](CO)N1C[C@H](C)[C@@H](CN(C)C(=O)c2cccc(F)c2)Oc2cc(-c3cncnc3)ccc2S1(=O)=O, the activity change is reported as -2.89%. With Cc1cc(-c2ccc(C)c(S(=O)(=O)NC(C)Cc3ccco3)c2)on1 (stereo not given) the activity change was -6.2%. Work on O=C(c1ccc(OC2CCN(Cc3ccccn3)CC2)cc1)N1CCCCCC1 yielded an activity change of 10%. With N#Cc1c(NC(=O)CSc2nc3ccccc3c(=O)n2Cc2ccco2)sc2c1CCCC2 the activity change was -19.1%. With COc1ccc(C2C(C#N)=C(N)Oc3n[nH]c(C)c32)cc1CN1CCN(c2ccc(F)cc2)CC1 (stereo not given) the activity change was -93.4% (active). With Cc1cc(S(=O)(=O)NC2CCCC2)ccc1-n1cnnn1 the activity change was -70.6% (active). C[C@H]1CN([C@@H](C)CO)C(=O)CCCn2cc(nn2)CO[C@@H]1CN(C)C(=O)Nc1ccccc1 gave an activity change of 13.1%. C[C@H](CO)N1C[C@H](C)[C@@H](CN(C)S(=O)(=O)c2ccc(Oc3ccccc3)cc2)OCc2cn(nn2)CCCC1=O gave an activity change of 2.39%. COCOCCn1cc(CN2CCS(=O)(=O)N(Cc3ccc(-c4cccc(N(C)C)c4)cc3)C(CC(C)C)C2=O)nn1 (stereo not given) was tested, and the activity change was -1.27%. In the case of CC1=C(C(=O)N(C)C)CC(CC(=O)NCCN2CCOCC2)C(=O)N1Cc1ccccc1 (stereo not given), the activity change is reported as -16.9%. Work on CCn1c(CNC(=O)c2ccccc2)nnc1SCC(=O)N1CCN(c2ccccc2)CC1 yielded an activity change of -7.37%. COC(=O)C[C@H]1C[C@@H]2c3cc(NC(=O)Nc4ccccc4)ccc3O[C@@H]2[C@@H](CO)O1 gave an activity change of 4.16%. Work on C#CCOCCOCCOCCNc1nc(N2CCN(C(=O)[C@H](CCC(=O)O)n3cc(C(N)CO)nn3)CC2)nc(N2CCN(C(=O)[C@H](Cc3ccc(O)cc3)n3cc(C(N)[C@H](C)CC)nn3)CC2)n1 (stereo not given in full) yielded an activity change of -12.3%. For COc1ccc(C(=O)C2CCCN(Cc3cccn3-c3ccccn3)C2)c(C)c1 (stereo not given), the activity change was -108% (active). With O=S(=O)(NC1CCCC1)c1ccc(-n2cnnn2)cc1 the activity change was 5.4%. Work on COc1cccc(-c2noc(C3CCCN(C(=O)c4ccc(F)cc4)C3)n2)c1 (stereo not given) yielded an activity change of 16.8%. Work on O=C(c1ccc(N2CCCC2=O)cc1)N1CCN(c2ccc(C(F)(F)F)cc2[N+](=O)[O-])CC1 yielded an activity change of 6.83%. In the case of C=C(C)COc1ccc(-c2nc(N)ncc2-c2ccccc2OC)c(O)c1, the activity change is reported as -6.62%. For Cc1ccc(S(=O)(=O)N2CCOCC2)cc1NC(=O)CSc1nnc(N)s1, the activity change was 1.46%. CC(=O)c1ccc(OCC(=O)N(C)C2CCS(=O)(=O)C2)cc1 (stereo not given) gave an activity change of -6.59%. O=C(CSc1ncn[nH]1)Nc1nc2c(F)c(F)c(F)cc2s1 was tested, and the activity change was -9.38%. Compound COc1ccc(C2=NS(=O)(=O)N(C)C(C(=O)N(C)Cc3ccccc3)=C2)cc1 has an activity change of 7.33%. COC(=O)c1ccc(/C=N/NC(=O)C(=O)N2CCCCCC2)cc1 showed an activity change of 2.79%. In the case of O=C(COC(=O)c1cccc(Cl)c1)Nc1ccc2[nH]c(=O)[nH]c2c1, the activity change is reported as -16.7%. COc1ccc(C(=O)NCCn2nc(C)cc2C)cc1OC1CCN(C(C)=O)CC1 gave an activity change of 12.7%. With COc1cc(C(=O)NCCOC(=O)c2cccc(N(C)C)c2)cc(OC)c1OC the activity change was -77.8% (active). With COc1cc(C2C(C(=O)Nc3ccccc3OC)=C(C)Nc3ncnn32)ccc1O (stereo not given) the activity change was -70.3% (active). In the case of O=C(O)c1c(NC(=O)N2CCCC2)sc2c1CCCC2, the activity change is reported as -0.215%. For O=C(O)CCCN1C(=O)C2C3c4ccccc4C(c4ccccc43)[C@@H]2C1=O (stereo not given in full), the activity change was -134% (active). CC1CCCC(NC(=O)COC(=O)c2ccccc2C(=O)N(C)C2CCCCC2)C1C (stereo not given) gave an activity change of 7.73%. For C[C@@H]1CCCCO[C@H](CN(C)Cc2ccccc2)[C@@H](C)CN([C@H](C)CO)C(=O)c2cc(NS(=O)(=O)c3ccc(Cl)cc3)ccc2O1, the activity change was -12%. C[C@@H]1CN([C@H](C)CO)S(=O)(=O)c2ccc(C#CC3CCCCC3)cc2O[C@H]1CN(C)C(=O)Cc1ccncc1 gave an activity change of -2.79%. For CCc1nccn1S(=O)(=O)c1cccc([N+](=O)[O-])c1, the activity change was -98.3% (active). Cc1ccc(C(=O)N2CCCc3ccccc32)c(Cl)c1 showed an activity change of 1.37%. In the case of COC(=O)c1c(NC(=O)c2ccccc2F)sc2c1C(C(=O)OC)CC2 (stereo not given), the activity change is reported as -2.07%. With Cc1nc(N2CCOCC2)c2c(C)c(C(=O)Nc3ccc(C(F)(F)F)cc3)sc2n1 the activity change was -41.2%. O=C(CSc1nnc(-c2cnccn2)n1Cc1ccco1)c1ccc(Cl)c(Cl)c1 was tested, and the activity change was -196% (active). With CC(Sc1nnc(CNC(=O)c2ccccc2F)n1C)C(=O)Nc1nccs1 (stereo not given) the activity change was -211% (active). Cc1nc2nc[nH]n2c(=O)c1C/C=C/c1ccccc1 showed an activity change of -5.87%. C[C@H](CO)N1C[C@H](C)[C@H](CN(C)C(=O)Nc2ccc3c(c2)OCO3)Oc2ncc(Br)cc2C1=O gave an activity change of 12.1%. For O=C(NCc1ccccc1CN1CCCC1)c1cccc(S(=O)(=O)Nc2ccc(F)cc2)c1, the activity change was -81.1% (active). For O=C1NC(Cc2ccccc2)c2nc3ccc(Br)cc3c(=O)n2-c2cc3ccccc3cc21 (stereo not given), the activity change was -16.2%. Work on CCn1c(CSCc2c(Cl)cccc2Cl)n[nH]c1=S yielded an activity change of -10.5%. With Cc1cccn2c(CNCC(C)Oc3cccnc3)c(C(=O)N3CCOCC3)nc12 (stereo not given) the activity change was 1.22%. Cc1cccc(S(=O)(=O)N(C)C[C@H]2OCc3cnnn3CCCC(=O)N([C@@H](C)CO)C[C@H]2C)c1 was tested, and the activity change was 36.2%. Compound CCOC(=O)c1cc(-c2sc(NC(=O)c3ccccc3)nc2C)n(Cc2ccccc2)n1 has an activity change of -4.02%. In the case of Cc1cccc(C(=O)C(O)(c2ccccc2)C2CCCCC2=O)c1 (stereo not given), the activity change is reported as -14.9%. Cc1cc(C)n(S(=O)(=O)c2cccc([N+](=O)[O-])c2)n1 gave an activity change of 8.67%. Cc1ccc(CN2CCC(n3nccc3NC(=O)CCCc3ccccc3)CC2)o1 gave an activity change of 3.89%. Cc1ccc([C@H]2N[C@]3(CCCN(Cc4ccccc4)C3=O)[C@H]3C(=O)N(Cc4ccccc4)C(=O)[C@@H]23)cc1 showed an activity change of 4.9%. CSc1ncnc2c1ncn2CCCNCc1cccs1 was tested, and the activity change was 3.07%. CCc1ccc(S(=O)(=O)Nc2cc3c(cc2N2CCCCC2)n(C)c(=O)c(=O)n3C)cc1 gave an activity change of -8.37%. CC1CCN(C(=O)CSc2nnc(-c3ccco3)n2N)CC1 gave an activity change of 13.4%. For CNC(=O)C1CN(C(=O)c2cccc(S(=O)(=O)N3CCc4ccccc43)c2)c2ccccc2O1 (stereo not given), the activity change was -2.85%. Work on CC(C)N=C1CCCC1C(=S)SSC(=S)C1CCCC1=NC(C)C (stereo not given) yielded an activity change of 8.25%. In the case of O=C(Nc1nnc(-c2ccccc2)o1)c1cc(-c2cccs2)nc2ccccc12, the activity change is reported as -3.38%. Work on O=C(CNC(=O)N1CC(=O)Nc2ccccc21)Nc1ccc(Br)cc1F yielded an activity change of 2.32%. In the case of Cc1cccc(N2C(=O)N3[C@H](c4ccc(F)cc4)[C@@H]4C(=O)N(C5CCCCC5)C(=O)[C@@H]4[C@]3(Cc3ccccc3)C2=O)c1, the activity change is reported as -81.5% (active). In the case of CCOc1ccc(S(=O)(=O)NCCC(=O)NNC(=O)c2ccc(F)cc2)cc1, the activity change is reported as 7.87%. With COc1ccccc1C(=O)NCc1nnc(SC(C)C(=O)Nc2nccs2)n1C (stereo not given) the activity change was -5.02%. For Cc1noc(/C=C/c2ccco2)c1S(=O)(=O)N1CCC(C(=O)N2CCc3ccccc32)CC1, the activity change was -11.8%. In the case of Cc1ccc(S(=O)(=O)N2C[C@]3(O)C[C@@H]4C(=O)N(c5ccccc5)C(=O)[C@@H]4C[C@]3(OC(=O)NC3CC3)C2)cc1, the activity change is reported as -5.83%. With CN1CCN(C2Cc3ccc(Cl)cc3Sc3ccc(F)cc32)CC1 (stereo not given) the activity change was -75.9% (active). Compound CCN1C(=O)[C@H]2[C@@H](c3ccccc3)N[C@]3(CCCN(Cc4ccc(C)cc4)C3=O)[C@H]2C1=O has an activity change of 28.9%. Compound COc1ccc(C(=O)Nc2sc(C)c(C)c2CN2CCOCC2)cc1 has an activity change of 0.971%. CNS(=O)(=O)c1ccc2c(c1)[nH]c(=S)n2C was tested, and the activity change was 9.63%. Work on COc1ccccc1NC(=O)C1=C(C)Nc2nc3ccccc3n2C1c1cccs1 (stereo not given) yielded an activity change of 1.01%.
